According to PubChem BioAssay (NCI):
About 79,000 compounds went through this panel and 15% of them were active in at least one assay; those are over-represented in the sample as a whole. A number with no mark means an inactive call. The source made the active and inactive calls. Cut-off read from the data, not from the text of the source: active = growth inhibition above about 70%; inactive = the rest.

Assays:
[1] = NCI Yeast Anticancer Drug Screen. Data for the rad50 strain (AID 155);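 note: 0% = growth of vehicle-only cultures of the same strain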; conditions: S. cerevisiae rad50 strain growth inhibition, stronger effect = higher value
Method in brief: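 Cells are treated with compound, grown, and their growth is then scored against vehicle-only cultures of the same repair-deficient yeast strain.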

[2] = NCI Yeast Anticancer Drug Screen. Data for the mec2-1 strain (AID 157); conditions: S. cerevisiae mec2-1 strain, stronger effect = higher value
Method in brief: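 mec2-1 yeast strain, carrying an alteration in DNA damage repair or cell cycle control, was exposed to compounds; growth inhibition was measured relative to vehicle-treated controls.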

[3] = NCI Yeast Anticancer Drug Screen. Data for the sgs1 mgt1 strain (AID 161);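 note: 0% = growth of cultures given vehicle only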; conditions: S. cerevisiae sgs1 mgt1 strain, stronger effect = higher value
Method in brief: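 Growth of a repair-deficient yeast mutant was monitored after compound treatment and expressed as inhibition relative to vehicle-treated cultures.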

[4] = NCI Yeast Anticancer Drug Screen. Data for the cln2 rad14 strain (AID 165);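 note: 0% = growth equal to vehicle treated cultures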; conditions: S. cerevisiae cln2 rad14 strain, stronger effect = higher value
Method in brief: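 Yeast carrying cln2 and rad14 alterations (cell cycle control and DNA damage repair) were exposed to compounds. Growth inhibition was measured against vehicle-treated controls.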

[5] = NCI Yeast Anticancer Drug Screen. Data for the bub3 strain (AID 167); conditions: S. cerevisiae bub3 mutant strain, stronger effect = higher value
Method in brief: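 Part of a panel of yeast mutants defective in DNA damage repair or cell cycle regulation. Each strain is grown with compound, and inhibition is calculated relative to solvent-treated cultures.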

[6] = NCI Yeast Anticancer Drug Screen. Data for the mlh1 rad18 strain (AID 175); conditions: S. cerevisiae mlh1 rad18 strain growth inhibition, stronger effect = higher value
Method in brief: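 Growth inhibition of the yeast strain was measured after compound exposure and expressed relative to vehicle-treated controls. The strain carries defined defects in DNA damage repair.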

[7] = at 5.0 µM (retest, dose inferred, filed as 0.5)
[8] = at 50.0 µM (retest, dose inferred, filed as 5.0)

Row | Structure (SMILES) | growth inhibition [1, 7] | growth inhibition [1, 8] | growth inhibition ([1]; at 50.0 µM) | growth inhibition [2, 7] | growth inhibition [2, 8] | growth inhibition ([2]; at 50.0 µM) | growth inhibition [3, 7] | growth inhibition [3, 8] | growth inhibition ([3]; at 50.0 µM) | growth inhibition [4, 7] | growth inhibition [4, 8] | growth inhibition ([4]; at 50.0 µM) | growth inhibition [5, 7] | growth inhibition [5, 8] | growth inhibition ([5]; at 50.0 µM) | growth inhibition [6, 7] | growth inhibition [6, 8] | growth inhibition ([6]; at 50.0 µM)
1 | Oc1ccc(Cc2ccccc2)cc1Cl | -1% | 74% (active) | 47.5% | -2% | 72% (active) | 41.7% | -2% | 78% (active) | 42.8% | -4% | 47% | 95% (active) | -6% | 54% | 97.7% (active) | -1% | 85% (active) | 41.6%
2 | CCN1C2=NCCN2S(=O)(=O)c2ccccc21 | 5% | 11% | -14.4% | 9% | 9% | -4.45% | 8% | 14% | -27.9% | 14% | 10% | -20.6% | 13% | 11% | -22.1% | 20% | 13% | -5.3%
3 | CCC(Cl)COP(=O)(OC(c1ccc(Cl)c(Cl)c1)P(=O)(OCC(Cl)CC)OCC(Cl)CC)C(CC)CCl (stereo not given) | 6% | 71% (active) | 86.7% (active) | -81% | 45% | 96.2% (active) | -3% | 45% | 94.2% (active) | -4% | 57% | 83.5% (active) | -2% | 57% | 79.5% (active) | 6% | 80% (active) | 94.2% (active)
4 | CC1=C2CCC3C(CCC4(C)C(C(C)CCCC(C)C)CCC34)C2(C)CCC1=O (stereo not given) | -11% | -2% | 41% | 1% | -2% | 4.25% | 4% | -1% | 16.4% | 6% | 3% | 18.4% | 1% | 5% | 4.1% | 17% | 9% | 10.9%
5 | CCOC(=O)C(=Cc1ccc(OC)cc1)C(=O)OCC | 0% | 62% | 39.6% | -1% | 70% (active) | 52.4% | -3% | 65% | 55.6% | 1% | 57% | 5.95% | 18% | 86% (active) | 68.8% | -1% | 77% (active) | 66.5%
6 | O=Cc1[nH]c(=S)[nH]c(=O)c1CCCc1ccccc1 | -15% | 79% (active) | 95.8% (active) | -7% | 90% (active) | 78.2% (active) | 15% | 97% (active) | 98.5% (active) | 17% | 92% (active) | 82.3% (active) | 5% | 95% (active) | 85% (active) | 11% | 97% (active) | 98.2% (active)
7 | COC1CCC2(C)C(=CCC3C4CC(OC(C)=O)CC4(C)CCC32)C1 (stereo not given) | 0% | 5% | 5.25% | -2% | 5% | 0.45% | 2% | 3% | -4.15% | -1% | 4% | 9.5% | 0% | 6% | -7.3% | 2% | 9% | -4.2%
8 | CC(=O)OC1CCCCCCCCCCC12OCCO2 (stereo not given) | 23% | 96% (active) | 30% | 5% | 98% (active) | 63% | 20% | 99% (active) | 73.5% (active) | 1% | 96% (active) | 63.6% | 1% | 96% (active) | 83% (active) | 10% | 96% (active) | 92% (active)
9 | CCCCOC(=O)c1ccc(O)c(OC)c1 | 3% | -13% | -19.8% | -10% | 4% | -3.2% | 0% | 6% | 5.25% | -5% | 2% | -43.9% | 85% (active) | 96% (active) | 95.7% (active) | 0% | 3% | -11.2%
10 | CCOC(=O)C1=C(c2ccccc2)SC(c2ccccc2)N(C(C)C)C1=O (stereo not given) | 8% | 67% | 90.3% (active) | 13% | 51% | 88% (active) | 15% | 81% (active) | 94.5% (active) | 12% | 63% | 83.6% (active) | 4% | 68% | 87.7% (active) | 9% | 76% (active) | 88.1% (active)
